Compounds with a hit are over-represented: about 3% of the library has one in this group of screens.
Tau fluor cs – counter-screen for tau fibril formation inhibitors. Potency, µM (highest dose often 57.7 µM), for inactives: top-dose activity change, negative = decrease. tau K18 P301L Alexa594 fluorescence, heparin fibrillization. AID 1463. 280,000 compounds, 0.93% hits; further: nearly all actives have a fitted effect of over 55% in size
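Human K18 P301L tau (15 uM unlabeled plus 0.24 uM Alexa 594-labeled, final) in 100 mM sodium acetate pH 7 was mixed with compound and 20 uM heparin and incubated 6 hr at 37 C.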
TRb-SRC2 inh – TRbeta-SRC2 interaction inhibition; P10828; TRbeta-SRC2 peptide binding, fluorescence polarization; receptor liganded with 1 µM T3; Potency, µM (top dose mostly 106 µM), without a hit: top-dose activity change, negative = inhibition, hits mostly inhibitors; 280,000 compounds, 0.065% hits; AID 1469;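 further: plate controls were bound peptide for no effect and peptide without receptor for full effect; nearly all actives have a fitted effect of over 50% in size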
Target sequence (P10828 whole entry, looked up): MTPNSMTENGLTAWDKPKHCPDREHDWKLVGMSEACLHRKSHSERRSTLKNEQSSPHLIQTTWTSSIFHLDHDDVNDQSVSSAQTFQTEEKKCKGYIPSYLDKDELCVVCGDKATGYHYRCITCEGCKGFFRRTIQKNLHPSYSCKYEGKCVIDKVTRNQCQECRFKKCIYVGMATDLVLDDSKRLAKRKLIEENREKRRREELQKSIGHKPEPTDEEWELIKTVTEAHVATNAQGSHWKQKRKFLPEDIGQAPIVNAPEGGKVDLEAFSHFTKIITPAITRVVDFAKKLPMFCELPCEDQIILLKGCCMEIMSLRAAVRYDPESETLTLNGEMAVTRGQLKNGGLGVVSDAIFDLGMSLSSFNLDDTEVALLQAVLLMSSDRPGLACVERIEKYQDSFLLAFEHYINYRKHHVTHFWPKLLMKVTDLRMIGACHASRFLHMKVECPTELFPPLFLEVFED
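Human TRb LBD (0.6 uM) plus Texas Red-labeled SRC2 peptide (20 nM), 1uM T3, 5% DMSO, 5 hr at ambient temperature. Decreased polarization (555/632 nm) flags inhibition; data normalized to free and bound peptide controls.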
Tau FP inhib – tau fibrillization inhibition (FP) | P10636 | K18 P301L tau heparin fibrillization, Alexa594 FP, 6 h | Potency, µM (series often up to 57.7 µM), without a hit: at the top dose activity, negative = inhibition, hits mostly inhibitors | 280,000 compounds, 0.39% hits | AID 1468; further: nearly all actives have a fitted effect of over 55% in size
Target sequence (P10636 561-689 P618L limits assumed): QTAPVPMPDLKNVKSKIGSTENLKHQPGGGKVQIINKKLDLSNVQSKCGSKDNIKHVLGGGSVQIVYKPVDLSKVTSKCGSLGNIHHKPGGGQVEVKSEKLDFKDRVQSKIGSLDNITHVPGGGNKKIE
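Recombinant K18 P301L […], labeled with Alexa 594 at 0.24 uM over 15 uM unlabeled; heparin inducer 20 uM final; 37 C, 6 hr; FP endpoint.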
Tau fibril ThT – inhibitors of human tau fibril formation, thioflavin T binding; P10636; recombinant tau K18 P301L, heparin-induced fibrillization, ThT fluorescence; Potency, µM (doses to about 57.4 µM), without a hit: at the highest dose activity, negative = inhibition, hits mostly inhibitors; 270,000 compounds, 2.1% hits; AID 1460; further: nearly all actives have a fitted effect of over 55% in size
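Using a mix of unlabeled (15 uM) and Alexa 594-labeled (0.24 uM) tau K18 P301L, heparin-triggered fibrillization over 6 hr at 37 C was scored by ThT fluorescence.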
TexasRed fluor – counter-screen for TRb-SRC2 inhibitors: fluorescence interference | TRb/SRC2 Texas Red total fluorescence interference | Potency, µM (series often up to 106 µM), for inactives: top-dose fluorescence change, negative = quenching | 280,000 compounds, 0.29% hits | AID 1479; active means well fitted curve in either direction with a large enough effect; inconclusive means small, poorly fitted or top-dose-only effect
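Flags fluorescent or light-absorbing compounds by total fluorescence, S + 2P, at 555 nm excitation and 632 nm emission. Mixture: 20 nM Texas Red SRC2 peptide, 0.6 uM human TRb LBD, 1 uM T3, 5% DMSO; compound exposure 5 h at ambient temperature.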
* hit, by the source's call; ? = inconclusive; . = no result shown; [ ] = remark or other dose. Unless noted, the call rests on the fitted dose curve; in most records, active means well fitted curve in the direction sought with a large enough effect; inconclusive means small, poorly fitted or top-dose-only effect, or another doubt; inactive means no such curve, though single readings can be large; an effect the other way counts as inactive or inconclusive. Unless noted, on the % scale 0 is the no-effect control and ±100 the full control effect; potency means the concentration at half of the fitted maximal effect.

SMILES	Tau fluor cs	TRb-SRC2 inh	Tau FP inhib	Tau fibril ThT	TexasRed fluor
C=CCn1c(O)c(C(C)=Nc2ccc(N(C)C)cc2)c(=O)[nH]c1=O	?	-8%	-3%	18µM*	0%
CCOP(=O)(OCC)SCSC(C)(C)C	.	6%[201 µM]	.	.	-2%[201 µM]
COc1ccccc1N1C(=O)NC(=O)/C(=C\c2cnn(-c3ccccc3)c2)C1=O	-4%	-8%	-6%	?	-4%
COC(=O)C1=Nc2ccccc2/C1=C\c1c(O)n(C)c(=O)n(C)c1=O	-11%	5%	-2%	?	-1%
O=C(Nc1ccc(Br)cc1)c1ccc(F)c(S(=O)(=O)N2CCCc3ccccc32)c1	7.1µM*[quencher]	-7%	16µM*	-1%	-1%
Brc1c(Br)c(Br)c(Br)c(Br)c1Br	.	-4%[201 µM]	.	.	-3%[201 µM]
CON(C)C(=O)Nc1ccc(Cl)c(Cl)c1	.	0%[201 µM]	.	.	-2%[201 µM]
Cc1cccc(-n2c(/C=C\c3cccc(Br)c3)nc3ccccc3c2=O)c1	9%	-3%	9%	3%	-2%
Cn1c(O)c(/C=C2\N=c3ccccc3=C2CCNC(=S)NC2CC2)c(=O)n(C)c1=O	-19%	?	?	11µM*	-2%
Cc1cc(-c2nc3ccccc3s2)ccc1NC(=O)c1cc(Cl)ccc1Cl	-12%	5%	-3%	?	3%
CCCCOCCOC(C)=O	.	2%[201 µM]	.	.	1%[201 µM]
C=CC(=O)OCCCCCC(C)C	.	-2%[201 µM]	.	.	-1%[201 µM]
c1ccc2oc(N3CCNCC3)nc2c1	1%	-17%	1%	-9%	1%
O=C1NC(=O)N(c2ccccc2F)C(=O)/C1=C/c1ccc(Sc2nc3ccccc3[nH]2)o1	-11%	?	-22%	13µM*	45µM*[fluorescent]
CCN(CC)C(=O)N[C@@H]1C[C@H]2c3cccc4[nH]cc(c34)C[C@@H]2N(C)C1	.	1%[53 µM]	.	.	-3%[53 µM]
COc1ccc(N2C(=O)NC(=O)/C(=C\c3ccc([N+](=O)[O-])s3)C2=O)cc1	?	?	?	14µM*	?
CC(C)COP(=O)(OCC(C)C)OCC(C)C	.	2%[201 µM]	.	.	-1%[201 µM]
O=C1C=Cc2ccccc2C1=O	?	?	4.5µM*	2.5µM*	?
C[Si](Cn1cncn1)(c1ccc(F)cc1)c1ccc(F)cc1	.	-1%[201 µM]	.	.	-1%[201 µM]
CN1CCC2(CC1)C(C#N)=C(N)NC(S)=C2C#N	?	9%	?	22µM*	1%
Cc1ccc(N/N=C/c2c(O)n(-c3ccccc3)c(=O)[nH]c2=O)cc1	?	-8%	?	16µM*	-4%
COc1ccc(N2C(=O)/C(=C/C=C/c3ccccc3[N+](=O)[O-])C(=O)NC2=S)cc1	?	5%	?	28µM*	-7%
c1ccc2c(N3CCNCC3)nsc2c1	-22%	2%	?	22µM*	-3%
O=C1NC(=O)N(c2ccccc2)C(=O)/C1=C/c1ccc(Sc2ccccc2)o1	-9%	?	-6%	?	22%
O=C1c2ccccc2C(=O)c2ccccc21	-3%	-5%[201 µM]	-1%	7%	-4%[201 µM]
SMILES	Tau fluor cs	TRb-SRC2 inh	Tau FP inhib	Tau fibril ThT	TexasRed fluor
COc1ccccc1N1C(=O)NC(=O)/C(=C/c2ccc([N+](=O)[O-])s2)C1=O	?	9%	32µM*	.	-6%
CC1=CC2/C=C(\C)CCC(O)C(O)/C=C/C(=O)C23C(=O)NC(CC(C)C)C3C1C (stereo unspecified)	-3%	-5%	-9%	?	1%
C/C1=C\[C@@H](C)C/C=C/[C@H]2[C@@H]3O[C@]3(C)[C@@H](C)[C@H]3[C@H](Cc4c[nH]c5ccccc45)NC(=O)[C@]32C(=O)/C=C/C(=O)[C@@H]1O	?	-11%	-19%	0.89µM*	-1%
O=C1NC(=O)c2c1c1c3ccccc3[nH]c1c1[nH]c3ccccc3c21	14µM*[quencher]	-20%	-9%	?	-16%
CCCOc1nn(C(=O)NS(=O)(=O)c2ccccc2C(=O)OC)c(=O)n1C	.	-1%[201 µM]	.	.	-4%[201 µM]
CC1=C[C@@H]2c3cccc4[nH]cc(c34)C[C@H]2N(C)C1	?	-3%	-14%	16µM*	5%
Cc1ccccc1CO[C@@H]1C[C@@]2(C(C)C)CC[C@]1(C)O2	.	-6%[201 µM]	.	.	1%[201 µM]
CC1(C)[C@H](C(=O)O[C@H](C#N)c2cccc(Oc3ccccc3)c2)[C@@H]1/C=C(\Cl)C(F)(F)F	.	3%[201 µM]	.	.	1%[201 µM]
COc1ccc(N2C(=O)NC(=O)/C(=C/c3ccc([N+](=O)[O-])s3)C2=O)cc1	?	25%	32µM*	.	1%
CCn1c(NN=O)nc2ccccc21	-11%	1%[53 µM]	-2%	28µM*	-2%[53 µM]
O=C(O)[C@@H]1[C@H](C(=O)O)[C@@]2(Cl)C(Cl)=C(Cl)[C@]1(Cl)C2(Cl)Cl	.	-2%[201 µM]	.	.	0%[201 µM]
Cc1cccc(-n2c(/C=C/c3c[nH]c4ccccc34)nc3ccccc3c2=O)c1	4µM*[quencher]	7%	1%	?	2%
O=C1NC(=O)N(c2ccc3c(c2)OCO3)C(=O)/C1=C\c1ccc(-c2ccccc2C(=O)O)o1	-16%	-3%	-2%	?	0%
Cc1ccc(N2C(=O)NC(=O)/C(=C\c3ccc([N+](=O)[O-])o3)C2=O)cc1	-15%	16%	?	22µM*	19%
COc1cc(OC)nc(Sc2cccc(Cl)c2C(=O)O)n1	.	5%[201 µM]	.	.	-1%[201 µM]
O=C1NC(=O)[C@]2(Cc3ccccc3N3CCN(c4ccccc4)CC32)C(=O)N1Cc1ccccc1 (stereo partly specified)	-20%	11%	?	32µM*	-1%
CN1Cc2ccccc2[C@@H]2c3cccc4[nH]cc(c34)C[C@H]21	?	-4%	?	11µM*	?
O=Cc1cccc(Oc2ccccc2)c1	.	5%[201 µM]	.	.	-5%[201 µM]
Cc1ccc(-n2c(O)c(/C=C/C=Nc3ccccc3)c(=O)[nH]c2=O)cc1	-9%	-3%	6%	-8%	-1%
O=C1NC(=O)N(c2cccc(Cl)c2)C(=O)/C1=C\c1ccc(Sc2nc3ccccc3[nH]2)o1	?	?	?	13µM*	22µM*[fluorescent]
CCCCOP(=O)(O)OCCCC	.	6%[201 µM]	.	.	3%[201 µM]
COc1cc2c(cc1O)C[C@H]1NCCc3cc4c(c-2c31)OCO4	?	-5%	-4%	14µM*	-5%
COc1cccc(N2C(=O)NC(=O)/C(=C/c3ccc([N+](=O)[O-])s3)C2=O)c1	-51%	17%	-95%	.	1%
O=C(O)c1cc(O)c(O)c(O)c1	4µM*[quencher]	6%	2µM*	1.3µM*	-2%
O=C(O)c1cccc(Cl)c1	.	1%	.	.	0%
CC(C)N1CCN(c2ccc(O)cc2)CC1	-21%	-11%	?	25µM*	1%
CCOc1ccc(N2C(=O)NC(=O)/C(=C\c3cc(OC)c(OC)cc3[N+](=O)[O-])C2=O)cc1	-24%	1%	?	14µM*	-2%

Screening results (PubChem BioAssay)
